# In the supplement of paper PMC12282887:
# ± gives the standard deviation of the averaged measurements.
# Columns and labels:
# Experiment in all cases: promoter activity interaction Z-score (Lux/OD deviation from empty-vector control); higher = stronger promoter induction by the compound
# [1] = system: E. coli BW25113 acrABp lux reporter
# Procedure, shortened: (§1)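 E. coli BW25113, as wild type or one of three single-gene deletion strains, carried low-copy luxCDABE promoter reporters and grew in 40 µl LB Lennox in 384-well plates at 37°C, with OD600 and luminescence read every 30 min for 12 h. Each compound was run at four 1:2 dilutions in biological duplicates, integration spanned 0–8 h for wild type and 1–9 h for deletion strains, and wells under 10% of the median growth value were dropped. The score is the Z-transformed residual of growth-normalised luminescence fitted against a control.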
# [2] = system: E. coli BW25113 marRABp lux reporter
# Procedure, shortened: as §1
# [3] = system: E. coli BW25113 micFp lux reporter
# Procedure, shortened: as §1
# [4] = system: E. coli BW25113 ompFp lux reporter
# Procedure, shortened: as §1
# [5] = system: E. coli BW25113 robp lux reporter
# Procedure, shortened: as §1
# [6] = system: E. coli BW25113 soxSp lux reporter
# Procedure, shortened: as §1
# [7] = system: E. coli BW25113 tolCp lux reporter
# Procedure, shortened: as §1
# [8] = 40.6 µg/ml, genetic background: wild type
# [9] = 40.6 µg/ml, genetic background: ΔmarA
# [10] = 40.6 µg/ml, genetic background: Δrob
# [11] = 40.6 µg/ml, genetic background: ΔsoxS
# [12] = 81.1 µg/ml, genetic background: wild type
# [13] = 81.1 µg/ml, genetic background: ΔmarA
# [14] = 81.1 µg/ml, genetic background: Δrob
# [15] = 81.1 µg/ml, genetic background: ΔsoxS
# [16] = 162.2 µg/ml, genetic background: wild type
# [17] = 162.2 µg/ml, genetic background: ΔmarA
# [18] = 162.2 µg/ml, genetic background: Δrob
# [19] = 162.2 µg/ml, genetic background: ΔsoxS
# [20] = 324.4 µg/ml, genetic background: wild type
# [21] = 324.4 µg/ml, genetic background: ΔmarA
# [22] = 324.4 µg/ml, genetic background: Δrob
# [23] = 324.4 µg/ml, genetic background: ΔsoxS
structure (smiles),measurement,setting,value
C=C[C@H]1CN2CC[C@H]1C[C@H]2[C@H](O)c1ccnc2ccc(OC)cc12 [Quinine],promoter activity interaction Z-score,[1]; [8],-0.0276 ± 0.14
same,promoter activity interaction Z-score,[1]; [9],0.379 ± 1.7
same,promoter activity interaction Z-score,[1]; [10],-0.214 ± 0.025
same,promoter activity interaction Z-score,[1]; [11],-0.207 ± 0.36
same,promoter activity interaction Z-score,[1]; [12],-0.0617 ± 0.23
same,promoter activity interaction Z-score,[1]; [13],0.66 ± 0.57
same,promoter activity interaction Z-score,[1]; [14],-0.0693 ± 0.15
same,promoter activity interaction Z-score,[1]; [15],0.146 ± 0.074
same,promoter activity interaction Z-score,[1]; [16],-0.321 ± 0.19
same,promoter activity interaction Z-score,[1]; [17],-0.122 ± 1
same,promoter activity interaction Z-score,[1]; [18],0.00483 ± 0.12
same,promoter activity interaction Z-score,[1]; [19],-0.386 ± 0.088
same,promoter activity interaction Z-score,[1]; [20],-0.269 ± 0.44
same,promoter activity interaction Z-score,[1]; [21],-0.173 ± 0.094
same,promoter activity interaction Z-score,[1]; [22],0.046 ± 0.023
same,promoter activity interaction Z-score,[1]; [23],-0.181 ± 0.2
same,promoter activity interaction Z-score,[2]; [8],0.0904 ± 0.38
same,promoter activity interaction Z-score,[2]; [9],-0.307 ± 0.24
same,promoter activity interaction Z-score,[2]; [10],-0.00554 ± 0.082
same,promoter activity interaction Z-score,[2]; [11],-0.106 ± 0.073
same,promoter activity interaction Z-score,[2]; [12],-0.119 ± 0.029
same,promoter activity interaction Z-score,[2]; [13],0.197 ± 0.19
same,promoter activity interaction Z-score,[2]; [14],-0.0844 ± 0.1
same,promoter activity interaction Z-score,[2]; [15],0.0817 ± 0.18
same,promoter activity interaction Z-score,[2]; [16],-0.16 ± 0.05
same,promoter activity interaction Z-score,[2]; [17],0.254 ± 0.062
same,promoter activity interaction Z-score,[2]; [18],-0.151 ± 0.3
same,promoter activity interaction Z-score,[2]; [19],-0.0309 ± 0.098
same,promoter activity interaction Z-score,[2]; [20],1.1 ± 0.12
same,promoter activity interaction Z-score,[2]; [21],1.18 ± 0.12
same,promoter activity interaction Z-score,[2]; [22],-0.164 ± 0.17
same,promoter activity interaction Z-score,[2]; [23],0.579 ± 0.51
same,promoter activity interaction Z-score,[3]; [8],0.322 ± 0.35
same,promoter activity interaction Z-score,[3]; [9],0.0116 ± 0.1
same,promoter activity interaction Z-score,[3]; [10],-0.133 ± 0.038
same,promoter activity interaction Z-score,[3]; [11],-0.0747 ± 0.16
same,promoter activity interaction Z-score,[3]; [12],0.106 ± 0.04
same,promoter activity interaction Z-score,[3]; [13],0.118 ± 0.17
same,promoter activity interaction Z-score,[3]; [14],-0.0678 ± 0.18
same,promoter activity interaction Z-score,[3]; [15],0.253 ± 0.078
same,promoter activity interaction Z-score,[3]; [16],0.0719 ± 0.29
same,promoter activity interaction Z-score,[3]; [17],0.23 ± 0.0035
same,promoter activity interaction Z-score,[3]; [18],0.137 ± 0.068
same,promoter activity interaction Z-score,[3]; [19],0.356 ± 0.086
same,promoter activity interaction Z-score,[3]; [20],0.7474 ± 0.0019
same,promoter activity interaction Z-score,[3]; [21],0.582 ± 0.025
same,promoter activity interaction Z-score,[3]; [22],0.201 ± 0.17
same,promoter activity interaction Z-score,[3]; [23],1.13 ± 0.047
same,promoter activity interaction Z-score,[4]; [8],0.0547 ± 0.22
same,promoter activity interaction Z-score,[4]; [9],-0.33 ± 0.1
same,promoter activity interaction Z-score,[4]; [10],-0.566 ± 0.33
same,promoter activity interaction Z-score,[4]; [11],0.39 ± 0.047
same,promoter activity interaction Z-score,[4]; [12],-0.0322 ± 0.074
same,promoter activity interaction Z-score,[4]; [13],0.401 ± 0.48
same,promoter activity interaction Z-score,[4]; [14],0.0636 ± 0.022
same,promoter activity interaction Z-score,[4]; [15],0.369 ± 0.07
same,promoter activity interaction Z-score,[4]; [16],-0.435 ± 0.35
same,promoter activity interaction Z-score,[4]; [17],-0.0896 ± 0.32
same,promoter activity interaction Z-score,[4]; [18],0.318 ± 0.14
same,promoter activity interaction Z-score,[4]; [19],-0.194 ± 0.092
same,promoter activity interaction Z-score,[4]; [20],-0.15 ± 0.097
same,promoter activity interaction Z-score,[4]; [21],0.352 ± 0.51
same,promoter activity interaction Z-score,[4]; [22],-0.0516 ± 0.19
same,promoter activity interaction Z-score,[4]; [23],-0.0712 ± 0.12
same,promoter activity interaction Z-score,[5]; [8],0.233 ± 0.19
same,promoter activity interaction Z-score,[5]; [9],-0.32 ± 0.61
same,promoter activity interaction Z-score,[5]; [10],-0.0483 ± 0.15
same,promoter activity interaction Z-score,[5]; [11],0.121 ± 0.51
same,promoter activity interaction Z-score,[5]; [12],-0.103 ± 0.11
same,promoter activity interaction Z-score,[5]; [13],0.432 ± 0.065
same,promoter activity interaction Z-score,[5]; [14],0.674 ± 0.12
same,promoter activity interaction Z-score,[5]; [15],0.933 ± 0.31
same,promoter activity interaction Z-score,[5]; [16],-0.361 ± 0.36
same,promoter activity interaction Z-score,[5]; [17],0.246 ± 0.82
same,promoter activity interaction Z-score,[5]; [18],0.504 ± 0.18
same,promoter activity interaction Z-score,[5]; [19],0.352 ± 0.57
same,promoter activity interaction Z-score,[5]; [20],-0.236 ± 0.25
same,promoter activity interaction Z-score,[5]; [21],0.371 ± 0.84
same,promoter activity interaction Z-score,[5]; [22],0.206 ± 0.3
same,promoter activity interaction Z-score,[5]; [23],-0.277 ± 1.1
same,promoter activity interaction Z-score,[6]; [8],-0.2102 ± 0.00085
same,promoter activity interaction Z-score,[6]; [9],-0.278 ± 0.015
same,promoter activity interaction Z-score,[6]; [10],-0.273 ± 0.13
same,promoter activity interaction Z-score,[6]; [11],-0.121 ± 0.17
same,promoter activity interaction Z-score,[6]; [12],-0.286 ± 0.043
same,promoter activity interaction Z-score,[6]; [13],-0.134 ± 0.031
same,promoter activity interaction Z-score,[6]; [14],-0.188 ± 0.032
same,promoter activity interaction Z-score,[6]; [15],-0.041 ± 0.2
same,promoter activity interaction Z-score,[6]; [16],-0.297 ± 0.031
same,promoter activity interaction Z-score,[6]; [17],-0.177 ± 0.0058
same,promoter activity interaction Z-score,[6]; [18],0.0402 ± 0.16
same,promoter activity interaction Z-score,[6]; [19],-0.15 ± 0.37
same,promoter activity interaction Z-score,[6]; [20],-0.241 ± 0.021
same,promoter activity interaction Z-score,[6]; [21],-0.171 ± 0.066
same,promoter activity interaction Z-score,[6]; [22],-0.243 ± 0.11
same,promoter activity interaction Z-score,[6]; [23],-0.272 ± 0.35
same,promoter activity interaction Z-score,[7]; [8],-0.906 ± 1
same,promoter activity interaction Z-score,[7]; [9],-0.418 ± 0.34
same,promoter activity interaction Z-score,[7]; [10],0.214 ± 1.5
same,promoter activity interaction Z-score,[7]; [11],-0.701 ± 0.52
same,promoter activity interaction Z-score,[7]; [12],-0.18 ± 0.28
same,promoter activity interaction Z-score,[7]; [13],0.28 ± 0.4
same,promoter activity interaction Z-score,[7]; [14],-0.738 ± 0.76
same,promoter activity interaction Z-score,[7]; [15],-0.512 ± 0.23
same,promoter activity interaction Z-score,[7]; [16],-0.157 ± 0.39
same,promoter activity interaction Z-score,[7]; [17],0.0619 ± 0.15
same,promoter activity interaction Z-score,[7]; [18],-0.0757 ± 0.051
same,promoter activity interaction Z-score,[7]; [19],-0.611 ± 1.3
same,promoter activity interaction Z-score,[7]; [20],-0.913 ± 0.14
same,promoter activity interaction Z-score,[7]; [21],0.586 ± 1.1
same,promoter activity interaction Z-score,[7]; [22],-0.0963 ± 1.2
same,promoter activity interaction Z-score,[7]; [23],0.127 ± 0.016
